Bioassay records as filed in PubChem BioAssay.
This is a sample that favours compounds with a hit; in the whole collection about 10% have one here.
ALDH1A1 block: ALDH1A1 (human) enzyme inhibition. AID 1030. Potency, µM (top dose mostly 75.3 µM), inactives show at the top dose activity, negative = inhibition, actives largely listed as inhibitors. hit rate 7.3% among 220,000. P00352. Purified ALDH1A1, NADH fluorescence, propionaldehyde substrate;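 further: potency means the concentration at half of the fitted maximal effect; plate controls were no enzyme wells and a reference inhibitor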
PNC assembly inh: inhibitors of perinucleolar compartment assembly; activity change (PNC), negative = inhibition, % at 10 µM; AID 2417; PC3M PTB-GFP, PNC prevalence imaging, 16 h; active compounds read low; hit rate 3.1% among 140,000;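 active means readout at or below -70, meaning at least 70% loss of cells showing the perinucleolar compartment, a nuclear body marking cancer cells; inconclusive means readout between -30 and a set limit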;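 further: plate controls were DMSO wells for no effect and camptothecin positive control wells for full effect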
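PC3M cells stably expressing PTB-GFP, 750–1000 cells/well, treated 16 h at 37 °C with compound (23 nl of library stock), in duplicate. After paraformaldehyde fixation and Hoechst stain, imaged at 20x; PNC prevalence scored by image analysis.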
KinaseGlo FLuc: counter-screen: inhibitors of Kinase-Glo firefly luciferase; Q27757; Kinase-Glo luciferase, ATP luminescence, 8 min; Potency, µM (top dose mostly 38.3 µM), for inactives: at the top dose activity change, negative = inhibition, most hits filed as inhibitors; hit rate 0.28% among 200,000; active means well fitted inhibition curve with a large enough effect; inconclusive means small, poorly fitted or top-dose-only effect; further: potency means the concentration at half of the fitted maximal effect; nearly all actives have a fitted effect of over 60% in size
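Substrate mix (final 50 mM imidazole pH 7.2, 50 mM KCl, 7 mM MgCl2, 10 uM ATP, 0.01% Tween 20, 0.05% BSA) plus pin-tool compound, then Kinase-Glo detection mix; 8 min ambient, luminescence read.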
HPGD block: inhibitors of human 15-hydroxyprostaglandin dehydrogenase (HPGD) | P15428 | purified HPGD, NADH fluorescence kinetic, PGE2 substrate | Potency, µM, inactives show at the highest dose activity change, negative = inhibition, usual class: inhibitors | hit rate 4.3% among 150,000; further: potency means the concentration at half of the fitted maximal effect
Target sequence (P15428 whole entry, looked up): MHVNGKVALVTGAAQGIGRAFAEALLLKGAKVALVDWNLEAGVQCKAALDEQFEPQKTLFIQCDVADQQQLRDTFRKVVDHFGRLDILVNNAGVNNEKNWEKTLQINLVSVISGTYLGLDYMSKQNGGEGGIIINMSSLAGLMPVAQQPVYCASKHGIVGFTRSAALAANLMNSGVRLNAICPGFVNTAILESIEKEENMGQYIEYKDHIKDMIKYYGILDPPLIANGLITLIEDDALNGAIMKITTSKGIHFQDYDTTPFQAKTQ
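NADH formation kinetics: reaction with 30 uM PGE2 and 1 mM NAD+ (final), 20 nM enzyme, Tris-HCl pH 8 with Tween 20, after 15 min compound preincubation at room temperature. Fluorescence change, last versus first of five reads.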
LMNA splice mod: LMNA splicing modulation; HeLa LMNA splicing GFP/RFP minigene ratio, 48 h; AID 1487; hit rate 0.01% among 200,000; Potency, µM (series often up to 46.1 µM), for the others: at the top dose ratio change, negative = inhibition, usual class: inhibitors; active means well fitted inhibition curve with a large enough effect in the signal ratio, with a control signal flat, not every such curve was filed as active; inconclusive means small, poorly fitted or top-dose-only effect, or effect the other way, or a change in a side signal; the % refers to the signal ratio; further: potency means the concentration at half of the fitted maximal effect
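Read-out is the ratio of GFP to DsRed2 object intensity, acquired by 488 nm laser-scanning cytometry on HeLa lamin A-EGFP minigene reporter cells. Compound incubation 48 hrs at 37 °C in Opti-MEM with 2% FBS; DMSO 0.5% final.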
Numbers without * were called inactive; ? = inconclusive; nt = no result given; [ ] = another dose, or the depositor's remark. Unless noted, the call rests on the fitted dose curve; in most records, active means well fitted inhibition curve with a large enough effect (not every such curve was filed as active); inconclusive means small, poorly fitted or top-dose-only effect, or another doubt; inactive means no such curve, though single readings can be large or run the other way. Unless noted, on the % scale 0 is the no-effect control and ±100 the full control effect.

SMILES	ALDH1A1 block	PNC assembly inh	KinaseGlo FLuc	HPGD block	LMNA splice mod
CC1C/C(=N\NC(=O)CCc2ccc(S(=O)(=O)N3CCOCC3)cc2)CC(C)(C)C1 (stereo not drawn)	?	-16.5	5.4%	-5.7%	-10.4%
COc1ccc(CN(CCO)CCO)cc1[N+](=O)[O-]	-36.8%	-12.9	2.9%	-4.1%	-2.6%
Cc1nc2nc(-c3ccccc3)[nH]n2c(=O)c1C	-10.2%	?	-14.9%	-21.3%	7.5%
O=C1CSC(=Nc2ccccc2Cl)N1	?	-16.2	7.8%	15.8µM*	3.3%
O=C(NCc1ccccc1)c1ccc(CS(=O)(=O)Cc2ccccc2F)o1	12.6µM*	nt	-1.8%	nt	nt
O=C(CSc1nc2c([nH]c3ccccc32)c(=O)n1-c1ccccc1F)Nc1ccccc1C(F)(F)F	nt	nt	nt	nt	-0.5%[46 µM]
N=C(N)[C@H](N=Nc1ccccc1)C(N)=O	-8.1%[13.5 µM]	nt	-2.0%[7.66 µM]	0.3%	nt
O=C(c1ccccc1)C(Sc1ncn[nH]1)c1ccccc1 (stereo not drawn)	?	2.5	-1.7%	39.8µM*	-7.0%
CC(=O)OCc1ccco1	22.4µM*	nt	nt	-7.5%	nt
CCOCCn1c(SCc2ccc(F)cc2)nc2c1c(=O)[nH]c(=O)n2C	-1.6%	14.6	2.7%	-7.5%	6.4%
Cc1ccc(O)c(C(=O)c2cnc3c(c2)CN(CCC(C)C)C(=O)N3)c1	?	0.9	-4.4%	-20.2%	?
Cc1ccc(NC(=O)c2cc(C)n(-c3cccc(C)c3)c2C)cc1	?	?	-0.5%	25.1µM*	?
CCCOc1ncnc2c1sc1nc3c(cc12)COC(C)(C)C3	?	nt	1.0%	nt	0.9%[46 µM]
COc1cccc(-n2nnnc2SCC(=O)NCCc2ccccc2)c1	?	-11.7	-1.0%	-15.4%	14.1%
C[C@@H]1CC[C@H]2C(=O)N3[C@@H](CC[C@@H](C)[C@@H]3c3ccc(Br)cc3)C(=O)N2[C@@H]1c1ccc(Br)cc1	-8.9%[13.5 µM]	nt	nt	nt	nt
Cc1cc(-n2c(C)cc(C(=O)CSc3nnc4sc5ccccc5n34)c2C)no1	3.1%	-12.4	-1.0%	-20.1%	6.9%
CC(=O)OCc1cnc(C)c2oc(=O)c(C(=O)Nc3ccc(F)cc3C)cc12	nt	nt	nt	nt	-3.1%[46 µM]
O=C(CSc1nc2[nH]ncc2c(=O)n1-c1ccccc1)c1ccc2c(c1)OCCO2	0.316µM*	-11.7	-5.0%	-0.1%	?
CCOC(=O)c1csc(NC(=O)CSc2nnnn2-c2ccc(OC)cc2)n1	4.7%	-16.6	-6.7%	-3.2%	-5.9%
CCCCNC(=O)c1ccc2c(c1)ncn2C1CCCCC1	-3.3%	1.8	1.4%	22.4µM*	-12.6%
CCN(CC)c1ccc(/C=N/Nc2ccccc2)c(O)c1	3.55µM*	-25.1	-6.6%	28.2µM*	20.7%
CC(=O)Nc1cccc(Oc2ncnc3scc(-c4ccc(C)cc4)c23)c1	?	-83.1*	1.3%	28.2µM*	?
Cc1ccc(CNC(=O)C23CN(Cc4ccccc4)CC2C(c2cccc([N+](=O)[O-])c2)=NO3)cc1 (stereo not drawn)	?	48.3	2.2%	-21.9%	-7.5%
CC(C)(C)NC(=O)NC(=O)CN1CCN(c2ncc(C(F)(F)F)cc2Cl)CC1	28.2µM*	3.7	-3.4%	-21.3%	?
CN(C)c1ccc(N=C/C=C2/N(C)c3ccccc3C2(C)C)cc1	?	-7.0	-2.8%	-3.8%	?
SMILES	ALDH1A1 block	PNC assembly inh	KinaseGlo FLuc	HPGD block	LMNA splice mod
CC(C)CNC(=O)CCCc1c[nH]c2ccccc12	-1.5%	-3.4	-2.5%	14.1µM*	2.1%
Cc1cc(C(=O)OCC(=O)N2CCN(c3ccccc3)CC2)c2ccccc2n1	22.4µM*	3.6	1.5%	-10.8%	-4.2%
O=[N+]([O-])C(=C1SCCS1)C(=C(Cl)Cl)N1CCCCC1	?	nt	2.8%	nt	nt
CC(=O)O[C@H]1CC[C@@]2(C)[C@@H](CC[C@H]3[C@H]2CC(=O)[C@@]2(C)[C@@H]3C[C@H]3CC(C)=CC(=O)[C@H]32)C1	?	nt	-4.3%[7.66 µM]	-0.9%	nt
CC1(C)Oc2ccc3ccc(=O)oc3c2CC1=O	?	nt	1.3%	?	nt
Fc1ccc(C2=NNC(=NCc3ccccc3)SC2)cc1F	?	nt	-0.3%	nt	nt
CCCSc1nnc(Sc2nnnn2-c2ccccc2)s1	11.2µM*	9.4	-1.4%	-28.3%	?
NCc1nnn(Cc2ccccc2)c1N	-11.0%[13.5 µM]	nt	-0.2%[7.66 µM]	0.7%	nt
O=C(NC(=S)NNS(=O)(=O)c1ccc(Cl)cc1)c1cccnc1	7.94µM*	nt	-0.3%	nt	nt
O=C(NC(=S)Nc1nc2c(s1)CCCC2)c1ccc(C(=O)c2ccccc2)cc1	3.55µM*	-123.8*	-1.1%	-22.9%	?
COc1ccc(CSc2nnnn2-c2ccccc2)cc1	11.2µM*	35.1	-2.9%	-8.6%	?
CC12CCC(CC1=O)C2(C)C (stereo not drawn)	7.08µM*	nt	nt	-10.2%	nt
Cc1onc(-c2ccccc2)c1C(=O)NC(=S)NNC(=O)c1ccc(O)cc1O	?	-6.2	-0.3%	-19.7%	-29.2%
O=C(CCc1nc(-c2cccs2)no1)Nc1cccc([N+](=O)[O-])c1	nt	nt	nt	nt	8.1%[46 µM]
O=[N+]([O-])c1ccc(C(c2sc3nc(-c4ccco4)nn3c2O)N2CCN(c3cccc(Cl)c3)CC2)cc1 (stereo not drawn)	nt	nt	nt	nt	10.6%[46 µM]
O=C(COc1ccc(S(=O)(=O)NC2CCCCC2)cc1)NCCC1=CCCCC1	7.08µM*	15.2	1.1%	-5.5%	1.8%
CCCCNC(=O)c1ccc2c(c1)ncn2C1CCCC1	-4.9%	0.5	-1.7%	8.91µM*	3.6%
CC(=O)Nc1ccc2c(c1)ncn2-c1ccc(C)cc1	6.2%	nt	-2.5%	nt	0.2%[46 µM]
CSc1nncc(/C(C)=N\Nc2cccc(C)c2)n1	8.91µM*	30.1	-6.7%	-13.4%	9.3%
Cc1cccc(Oc2nc3ccccn3c(=O)c2/C=C(\C#N)C(=O)NC2CCS(=O)(=O)C2)c1 (stereo not drawn)	?	-104.1*	-0.7%	-11.6%	?
O=C(CNc1ccccc1)c1ccc([N+](=O)[O-])cc1	3.55µM*	?	-1.5%	?	-11.2%
